CHRM1 PAM: potentiates human M1 receptor response to acetylcholine; CHO-K1 hM1, Fluo-8 calcium fluorescence, ACh EC20; 0% = ACh EC20, 100% = maximal ACh; activation, % at 3 µM; 360,000 tested, 0.088% active; AID 588819; in the data active = activation above about 19%, passing the limit was not always enough
Target sequence (P11229 whole entry, looked up): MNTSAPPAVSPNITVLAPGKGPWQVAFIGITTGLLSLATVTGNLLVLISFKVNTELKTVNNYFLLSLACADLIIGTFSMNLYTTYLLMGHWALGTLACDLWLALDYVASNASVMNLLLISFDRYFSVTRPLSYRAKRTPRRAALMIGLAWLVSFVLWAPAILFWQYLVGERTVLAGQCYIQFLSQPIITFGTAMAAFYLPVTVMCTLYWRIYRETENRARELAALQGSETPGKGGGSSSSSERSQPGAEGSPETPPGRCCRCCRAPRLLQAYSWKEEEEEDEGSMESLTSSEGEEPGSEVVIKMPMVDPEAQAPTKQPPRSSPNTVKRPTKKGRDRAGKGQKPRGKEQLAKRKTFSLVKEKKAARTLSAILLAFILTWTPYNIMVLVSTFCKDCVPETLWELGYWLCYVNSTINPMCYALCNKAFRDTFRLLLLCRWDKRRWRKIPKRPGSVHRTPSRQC
M1 antag: human CHRM1 antagonism | CHO-K1 hM1, Fluo-8 calcium fluorescence, ACh EC80 antagonist | inhibition, % at 3 µM | 360,000 tested, 1.3% active | AID 588852;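 active = percent inhibition above its own plate's cutoff, namely the mean of that plate's compound wells plus 3 SD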;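 also: peak over basal fluorescence ratio during 140 s after agonist addition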
CHRM1 agonist: human M1 muscarinic receptor agonism; P11229; CHO-K1 hM1, Fluo-8 calcium fluorescence, agonist mode; 0% DMSO, 100% acetylcholine EC100; activation, % at 3 µM; 360,000 tested, 0.33% active;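 active = activation above the run's mean compound activation plus 3 SD, cut at about 16% in these data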;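 also: peak over basal fluorescence ratio within a 140 s kinetic read after compound addition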
CHO-K1 Ca antag: M1 antagonist counterscreen hit in parental CHO-K1 cells; 360,000 tested, 0.6% active; ATP-induced calcium, Fluo-8 fluorescence; inhibition, % at 3 µM;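 active = inhibition above a per-plate cutoff, the plate's mean sample inhibition plus 3 SD, cut at about 24% in these data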
M1 PAM parental: counter-screen for M1 PAMs: effect in parental CHO-K1 cells; ATP EC20, Fluo-8 calcium fluorescence; 0% at ATP EC20, 100% at ATP max; activation, % at 3 µM; 360,000 tested, 0.02% active; AID 602247;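 active = activation above the run cutoff, the mean activation of all test compounds plus 3 SD, cut at about 40% in these data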;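 also: peak over basal fluorescence ratio in a 140 s read after ATP addition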
M1 ag parental: counter-screen for M1 agonists: effect in parental CHO-K1 cells. 360,000 tested, 0.48% active. Fluo-8 calcium fluorescence; scaled to maximal ATP response, vehicle zero. AID 602248. activation, % at 3 µM; in the data active = activation above about 15%;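 also: untransfected CHO-K1 host cells lacking M1 receptor as counterscreen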
Large screens that a line does not name were inactive. Rows were chosen to be rich in hits. Some 2.3% of all compounds tested hit in one or more screens of this group.

CN(Cc1ccccc1)C(=O)C(=O)c1c[nH]c2ccccc12	none
Cc1ccc(S(=O)(=O)c2c(N)n(NC(=O)c3ccccc3C)c3nc4ccccc4nc23)cc1	none
COc1ccc([C@H]2CC(=O)C=C(c3c(C)cc(C)cc3C)C2)cc1	none
CCCNC(=O)Nc1cc(OC)c(OC)cc1Cc1nccc2cc(OC)c(OC)cc12	none
Cc1nc(SCC(=O)Nc2nnc(C(C)C)s2)n[nH]1	none
CC1(C)CC(=O)c2c(O)cc(OCC(=O)Nc3ccc(S(N)(=O)=O)cc3)cc2O1	none
O=S(=O)(Nc1ncn[nH]1)c1ccc2ccccc2c1	none
NC(CSC(c1ccccc1)(c1ccccc1)c1ccccc1)C(=O)O (centres undefined)	M1 antag 40
NNC(=O)c1cc(C23CC4CC(CC(C4)C2)C3)[nH]n1	M1 ag parental 17
Cc1ccc(NC(=O)C2(C)CCN2C(=O)Cc2ccc(-c3ccccc3)cc2)cc1 (centres undefined)	CHRM1 agonist 19
COc1ccccc1CNc1nc(NCc2ccccc2)nc2ccsc12	CHO-K1 Ca antag 24.0
Cc1[nH]n(-c2ccccc2)c(=O)c1/C=N/NC(=O)c1ccccc1F	none
Cc1cccc(C(=O)O[C@@H]2[C@H](Cc3ccccc3)NS(=O)(=O)[C@H]3C[C@@H]4C=C[C@]23O4)c1	none
CCOC(=O)N1CCC(NC(=O)C2CCCN(Cc3nc(-c4ccc(CC)cc4)oc3C)C2)CC1 (centres undefined)	CHO-K1 Ca antag 24
FC(F)(F)c1ccc2c(c1)n(Cc1ccccc1)c1[n+]2CCCCC1	M1 antag 49.1
COc1ccc(C(CNC(=O)c2cccc(S(=O)(=O)N3CCCC3)c2)N2CCCC2)cc1 (centres undefined)	none
CCN(CC)CC#CC(OC)(c1ccccc1)c1ccccc1	M1 antag 100
CCOC(=O)C(Cc1ccc(NC(=O)/C(=C/c2ccccc2)NC(=O)c2ccccc2)cc1)N1C(=O)c2ccccc2C1=O (centres undefined)	none
Cc1ccc(CNC(=O)COc2cccc3c2OC(C)(C)C3)cc1	none
O=C1c2ccc(Oc3ccc([N+](=O)[O-])cc3)cc2C(=O)N1CCO	M1 ag parental 16.7
Cc1cc(Nc2ccc(Cl)cc2)nc(-c2ccccc2O)n1	none
C[C@]12C(=O)N(c3ccc(F)cc3)C(=O)N1[C@H]1c3ccccc3OC[C@@H]1[C@H]2c1ccccc1	M1 PAM parental 43.8
COCCCNc1ccn2nc(-c3ccc(Cl)cc3)cc2n1	CHO-K1 Ca antag 24.1
N#C/C(=N\Nc1cccc(C(F)(F)F)c1)C(=O)c1csc(-c2cccnc2)n1	CHO-K1 Ca antag 24
O=C(COC(=O)c1ccc(Cl)nc1)Nc1ccc(N2CCCCC2)cc1	none
COc1ccc(CCNc2ncnc3cc(OC)c(OC)cc23)cc1OC	M1 ag parental 16.2
CCN(Cc1ccccc1)c1ccc(/C=N/N2CCOCC2)cc1	CHO-K1 Ca antag 27
Cc1nc2ccc(NC(=S)NC(C)C)cc2nc1C	none
CCN(CC(=O)Nc1c(F)cccc1F)C(=O)CCc1nc2sc3c(c2c(=O)[nH]1)CCCC3	none
Cc1c(O)cc2c(c1O)C(=O)CC(c1ccccc1)O2 (centres undefined)	M1 antag 102, CHRM1 agonist 58, CHO-K1 Ca antag 85, M1 ag parental 26
COc1ccc(NS(=O)(=O)c2cc3c(cc2C)N(C)CCO3)cc1	M1 antag 32
CCOC(=O)/C=C/C(=O)Nc1ccc(Oc2ccccc2)cc1	CHO-K1 Ca antag 28
NCCC(=O)N1c2ccccc2Sc2ccccc21	M1 antag 41.3
CCCCSc1nc2[nH]ncc2c(=O)[nH]1	none
N#CC(Sc1ccccn1)c1ccc(Cl)cc1Cl (centres undefined)	M1 antag 39
CC(C)(C)OC(=O)CC[C@@H](C(=O)NCCCCCCCCCCC(=O)N1CCN(C(=O)OC(C)(C)C)CC1)n1cc(CCCCCNC(=O)OC(C)(C)C)nn1	none
COCCN1C(=O)CCC1(C)C(=O)Nc1c(C)cccc1C (centres undefined)	CHO-K1 Ca antag 25.8
CN(C)CCC(Oc1ccccc1OCc1ccccc1)c1ccccc1 (centres undefined)	M1 antag 45.9
COc1ccc(Cl)cc1C(=O)NCC(c1ccco1)N1CCCC1 (centres undefined)	none
C#CCOCCOCCOCCNc1nc(N2CCOCC2)nc(N2CCN(C(=O)CCCCCCCCCCNC(=O)[C@@H](CCC(=O)O)n3cc(CCCCCN)nn3)CC2)n1	none

Screening results (PubChem BioAssay)
